# Compound activity deposited in PubChem by Broad Institute.
# RAD54 branch: blocks human RAD54 Holliday junction branch migration; Q92698; inhibition, % at 10.4 µM; 0.14% of 360,000 active; FAM/BHQ fluorescence;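 active = mean normalized replicate activity at least 40 and at least half of replicates scoring 40 or more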;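 note: 0% = median of neutral control wells and 100% = median of positive control wells; inhibitors cause a drop in the FAM fluorescence signal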
# Target sequence (Q92698 whole entry, looked up): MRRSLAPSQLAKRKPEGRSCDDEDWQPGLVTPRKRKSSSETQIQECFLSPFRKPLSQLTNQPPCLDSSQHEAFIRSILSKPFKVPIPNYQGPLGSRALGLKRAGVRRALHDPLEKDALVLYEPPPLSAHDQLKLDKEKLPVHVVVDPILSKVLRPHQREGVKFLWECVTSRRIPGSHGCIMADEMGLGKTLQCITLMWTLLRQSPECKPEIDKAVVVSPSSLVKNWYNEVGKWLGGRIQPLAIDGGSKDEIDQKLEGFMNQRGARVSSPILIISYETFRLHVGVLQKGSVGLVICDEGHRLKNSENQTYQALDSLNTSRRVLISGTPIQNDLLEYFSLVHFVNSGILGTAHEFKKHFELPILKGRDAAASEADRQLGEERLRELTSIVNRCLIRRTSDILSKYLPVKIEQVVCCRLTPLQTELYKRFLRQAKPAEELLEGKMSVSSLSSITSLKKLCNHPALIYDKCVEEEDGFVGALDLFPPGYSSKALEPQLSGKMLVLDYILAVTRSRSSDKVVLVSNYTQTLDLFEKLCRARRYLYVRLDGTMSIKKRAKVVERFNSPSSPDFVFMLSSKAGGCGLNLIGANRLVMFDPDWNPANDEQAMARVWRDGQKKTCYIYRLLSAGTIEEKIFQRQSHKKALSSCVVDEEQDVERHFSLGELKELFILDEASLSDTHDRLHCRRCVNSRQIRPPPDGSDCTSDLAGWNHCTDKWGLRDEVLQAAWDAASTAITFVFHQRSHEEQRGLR
# PGC1a acetyl inh: PGC1a acetylation modulation, inhibitor mode; U2OS PGC1a acetylation, AlphaScreen anti-acetyl-lysine; with virally co-expressed GCN5 acetyltransferase; inhibition, % at 15.6 µM; 0.17% of 350,000 active;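 active = every replicate shows inhibition of at least 40%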;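 note: 0% = neutral control wells and 100% = positive control wells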
# ERAP1 inh: inhibitors of human ERAP1 aminopeptidase. Q9NZ08. recombinant ERAP1, Leu-AMC fluorescence, 60 min. inhibition, % at 10.7 µM. 0.15% of 340,000 active. AID 652197;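 active = mean replicate inhibition of at least 30%, or all replicates individually reaching that 30% level; inactive = mean below 30% and not every replicate reaching it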;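 note: 0% = neutral control wells and 100% = L-leucinethiol positive control wells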
# RAD52 anneal inh: inhibitors of human RAD52 DNA annealing. P43351. recombinant RAD52 DNA annealing, FRET fluorescence. inhibition, % at 18.7 µM. 0.46% of 360,000 active;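 active = every replicate showing at least 50% inhibition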
# GSIS activator: GLuc luminescence reporter in INS-1E cells, primary screen for activators of glucose-dependent secretion of insulin; AID 743287; activation, % at 16.6 µM; INS-1E GLuc reporter insulin secretion, 2-3 h; 0.61% of 370,000 active;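 active = lowest replicate activation of at least 40%, so every replicate reaches that level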;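 note: 0% = median of neutral control wells and 100% = median of IBMX positive control wells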
# AF4-AF9 inh: inhibitors of human MLL-AF4/AF9 interaction. AlphaScreen, biotin-AF4 peptide binding to FLAG-AF9. inhibition, % at 10 µM. 0.47% of 350,000 active;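 active = every replicate reaching a set inhibition limit, whatever the replicate mean, cut at about 25% in these data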;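 note: 0% = plate neutral control median and 100% = total signal loss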
# * marks the source's active call; other numbers are inactive results; · = no result shown; ! = repeats disagree. Most compounds without a hit are left out; they make up all but 1.4% or so of the library.
SMILES,RAD54 branch,PGC1a acetyl inh,ERAP1 inh,RAD52 anneal inh,GSIS activator,AF4-AF9 inh
O=S(=O)(c1ccc(Cl)nc1)N1CCCc2ccccc21,·,·,·,·,13.7,·
O=C(C[C@H]1CC[C@@H]2[C@H](COC[C@H](O)CN2C(=O)Nc2ccc3c(c2)OCO3)O1)N1CCN(c2ccccc2)CC1,2.9,-3.6,1.6,-42.4,-1.7,-1.1
CCc1cccc(C)c1NC(=O)c1cc(=O)[nH]c2ccc(S(=O)(=O)N3CCOCC3)cc12,-13.1,7.1,95.4*,-5.2,14.8,-0.1
O=C(Nc1ccc(Cl)cc1)NC1CCCCC1,-8.0,-8.6,·,·,·,·
COc1ccc2c3c([nH]c2c1)[C@@H](CO)N(C(C)=O)CC31CCN(C(=O)c2ccc3c(c2)OCO3)CC1,·,-10.5,-1.2,-2.3,8.4,25.4*
C[C@H](CO)N1C[C@H](C)[C@H](CN(C)C(=O)NC2CCCCC2)Oc2ncc(C#Cc3cccc(F)c3)cc2C1=O,0.5,5.2,1.0,3.3,-43.2,0.2
C[C@@H]1CCCCO[C@@H](CN(C)CC2CCCCC2)[C@@H](C)CN([C@H](C)CO)C(=O)c2cc(NC(=O)NC3CCCCC3)ccc2O1,2.6,-3.0,·,·,-13.8,·
CC1=C(C(=O)OC(C)(C)C)C(c2ccc3ccccc3c2)NC(=O)N1C (stereo not drawn),-0.3,65.5*,0.9,-0.3,-24.8,0.8
CCOC(=O)C1=C(COC(=O)/C=C/c2ccc(O)c(OC)c2)NC(=O)NC1C (stereo not drawn),·,3.1,-0.6,-2.5,58.7*,2.4
CCN(CC)c1ccc(C2C3CCCCC3(O)CCN2C(=O)c2cccs2)cc1 (stereo not drawn),·,·,·,·,-15.6,·
CCN1CCN(c2ccc(S(=O)(=O)N3CCCCC3)cc2NC(=O)/C=C/c2ccc([N+](=O)[O-])cc2)CC1,-4.0,·,2.6,11.6,-24.1,14.1
CCc1nnc(NC(=O)c2ccc(S(=O)(=O)N(CC)Cc3ccccc3)cc2)o1,-20.0,2.5,·,·,·,·
O=C(NC1CCCCC1)N1CCNCC1,-5.6,·,-0.8,-10.2,3.1,-0.3
COCC(=O)N1CC(=O)N2[C@H](C1)[C@@H](c1ccc(-c3cccnc3)cc1)[C@@H]2CO,·,·,·,·,11.1,·
O=C1/C(=C/c2cccc(F)c2)CSc2sccc21,-1.0,-6.3,·,·,42.6*,·
CCOc1ccc(CCN2C(=S)N([C@@H](Cc3ccc(O)cc3)CN3CCCC3CN3C(=S)NC[C@@H]3Cc3ccc(O)cc3)C[C@@H]2CC(C)C)cc1 (stereo partly drawn),2.5,-20.3,-1.8,-45.9,·,-0.6
COc1ccc(C(=O)C(CN2CCOCC2)c2ccccc2)cc1F (stereo not drawn),·,114.0*,·,·,·,·
COc1ccc(CC(N)c2csc(NC(=O)Nc3cc(OC)ccc3OC)n2)cc1 (stereo not drawn),10.5,-20.6,-1.3,-21.6,-27.5,30.6*
Cc1ccc2nc(NCCCO)nc(-c3ccccc3)c2c1,-1.3,-5.2,·,·,·,·
CC1Cc2ccccc2N1C(=O)COc1ccc2c(c1)OCO2 (stereo not drawn),0.7,-5.9,30.6*,-5.9,-10.2,0.9
COCCn1c(C)c(C)c2c(NCCc3ccccc3)ncnc21,-0.5,51.4*,1.4,-6.3,2.1,9.1
C[C@@H]1CCCCO[C@@H](CN(C)Cc2ccc(C(=O)Nc3ccccc3N)cc2)[C@@H](C)CN([C@H](C)CO)C(=O)c2cc(N(C)C)ccc2O1,·,·,·,·,15.8,·
O=C(Nc1ccc(Cl)cc1)N[C@H]1CC[C@H](CCn2cc(C3(O)CCCC3)nn2)O[C@@H]1CO,-9.7,6.9,-0.5,3.0,-7.1,-9.3
COc1cc2sc3ccc(C#Cc4ccccn4)cc3c(=O)c2cc1OC,2.1,1.1,1.8,-22.8,0.8,·
O=C(NCC[C@H]1CC[C@H](NC(=O)Nc2cc(F)ccc2F)[C@H](CO)O1)Nc1ccc(F)cc1,-1.3,9.0,1.7,10.9,-17.5,13.1
SMILES,RAD54 branch,PGC1a acetyl inh,ERAP1 inh,RAD52 anneal inh,GSIS activator,AF4-AF9 inh
Oc1ccc(COCc2ccccc2)c2cccnc12,-9.9,-10.6,·,·,·,65.9*
C=CCn1c(SCC(=O)N2CC(C)OC(C)C2)nnc1-c1ccncc1 (stereo not drawn),-12.2,-3.4,49.1*,-6.2,13.6,-1.4
O=C(Nc1nc2ccccc2n1Cc1ccc(Cl)cc1)c1ccco1,·,·,·,·,47.5*,·
Cc1ccc(NC(=O)C2CCN(C(=O)c3cccs3)CC2)c(C)c1,-16.6,·,34.1*,-6.9,0.2,-2.4
CN1c2ccc(C3=CCCCC3)cc2[C@@H]2[C@@H](CCN2C(=O)C2CCCCC2)[C@H]1CO,·,-7.2,-2.1,-0.9,-12.3,25.2*
O=C(c1cccs1)N(Cc1cccc(F)c1)C1CCS(=O)(=O)C1 (stereo not drawn),5.8,-3.1,-0.8,-5.0,45.8*,0.5
C[C@@H]1CN([C@@H](C)CO)C(=O)c2cccc(NC(=O)c3cnccn3)c2O[C@H]1CN(C)Cc1ccc(Cl)c(Cl)c1,4.5,7.4,31.8*,-15.4,-34.0,4.0
CNC(=O)C[C@@H]1CC[C@H]2[C@@H](COc3ccc(NC(=O)c4ccc5c(c4)OCO5)cc3C(=O)N2C)O1,1.3,-7.7,·,·,-1.1,·
CC1(C(=O)NCC2CCCCC2)CCN1CCc1ccccc1 (stereo not drawn),-6.6,·,2.7,2.6,80.1*,0.2
O=C(C[C@@H]1CC[C@H](NC(=O)C2CC2)[C@@H](CO)O1)NCC1CC1,-1.9,10.6,-2.6,1.2,3.3,-3.3
CC(C)Nc1nc(NC(N)=S)nc(NC(C)C)n1,·,·,·,·,81.9*,·
CN1c2ccc(C3=CCCCC3)cc2[C@H]2[C@H](CCN2C(=O)C2CCCC2)[C@@H]1CO,0.6,-0.2,-1.0,-11.6,-25.9,1.9
Cc1nn(-c2ccccc2)c(C)c1/C=N/n1c(-c2ccc(C(C)(C)C)cc2)n[nH]c1=S,-11.0,1.1,·,·,·,·
COCC(=O)Nc1ccc2c(c1)C(=O)N(C)[C@H]1CC[C@H](CC(=O)NC3CCCC3)O[C@@H]1CO2,4.6,5.0,·,·,11.1,·
O=C(NCCC1CCCCN1S(=O)(=O)c1ccccc1)C(=O)NCc1cccnc1 (stereo not drawn),0.1,·,1.2,-0.2,5.4,-1.6
COc1ccc(CCNCc2cc(C)n(-c3ccc(OC)cc3)c2C)cc1,-0.5,5.4,-0.2,25.4,-19.4,39.4*
